# Screening results: PubChem BioAssay, National Center for Advancing Translational Sciences (NCATS)
# Rows were chosen to be rich in hits. Some 19% of all compounds tested hit in one or more screens of this group.
# HT1080NT lethal: qHTS for induction of synthetic lethality in tumor cells producing 2HG: qHTS for the HT-1080-NT fibrosarcoma cell line | Potency, µM (doses to about 46.1 µM), for the others: top-dose activity, negative = less viability, most hits filed as cytotoxic | AID 686970, 2013 | HT-1080-NT fibrosarcoma viability, CellTiter-Glo ATP luminescence, 48 h | actives 1.6% (n = 360,000);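 further: NT is the 2HG producing partner of a matched IDH1 knockdown line; 0% = DMSO-treated cells and -100% = media-only wells without cells; nearly all actives have a fitted effect of over 55% in size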
#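 Compounds were tested in concentration-response format on HT-1080-NT cells for 48 hours at 37 degrees C. Cell viability came from CellTiter-Glo luminescence; curves were classified by r2, response magnitude and activity.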
# TDP1 cell CPT: qHTS for Inhibitors of human tyrosyl-DNA phosphodiesterase 1 (TDP1): qHTS in cells in presence of CPT; chicken DT40 Tdp1-/-;hTDP1 cells + 20 nM CPT, ATP luminescence, 48 h; Potency, µM (highest dose often 46.2 µM), inactives show top-dose activity change, negative = growth inhibition, hits mostly inhibitors; actives 12% (n = 420,000); further: nearly all actives have a fitted effect of over 55% in size
#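 Chicken DT40 Tdp1-/- cells stably complemented with human TDP1 were seeded at 400 cells/well in medium containing 20 nM camptothecin, exposed to pin-transferred compounds, and grown at 37 °C for at least 48 hr. Viability was read as ATP luminescence.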
# KB-3-1 cytotox: qHTS assay for MDR1-selective chemotherapeutics: Primary screen using the parental adenocarcinoma cell KB-3-1. KB-3-1 viability, CellTiter-Glo ATP luminescence, 72 h. AID 1347075, 2019. Potency, µM (series often up to 46.1 µM), actives largely listed as cytotoxic. actives 1.4% (n = 400,000); further: nearly all actives have a fitted effect of over 60% in size
#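 Multi-concentration cytotoxicity screen in KB-3-1 cells grown in DMEM lacking phenol red with 10% FBS. After 72 h at 37 °C with compound, ATP-dependent luminescence was recorded.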
# HT1080 IDH1KD tx: qHTS for induction of synthetic lethality in tumor cells producing 2HG: qHTS for the HT-1080-IDH1KD cell line | Potency, µM (doses to about 46.1 µM), inactives show at the highest dose activity, negative = toxicity, hits mostly cytotoxic | HT-1080 IDH1 knockdown viability, ATP luminescence, 48 h | actives 2% (n = 360,000);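 further: 0% = DMSO wells and -100% = cell-free medium wells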
#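 Using the IDH1-knockdown HT-1080 line run in the same batch and compound series as the NT line, viability after 48 h at 37 °C was determined by CellTiter-Glo luminescence and expressed as % activity.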
# KB-V1 cytotox: qHTS assay for MDR1-selective chemotherapeutics: Primary screen using the drug-selected MDR subline cells KB-V1 | KB-V1 MDR cells viability, CellTiter-Glo, 72 h | Potency, µM (highest dose often 46.1 µM), hits mostly cytotoxic | actives 3.4% (n = 400,000) | AID 1347076, 2019; further: nearly all actives have a fitted effect of over 60% in size
#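 Readout: CellTiter-Glo luminescence, 10 min after addition. Cells: KB-V1 MDR subline, 72 h at 37 degrees C with compound. Analysis: corrected, normalized data fitted to concentration-effect curves.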
# DT40 TDP1 no CPT: qHTS for Inhibitors of human tyrosyl-DNA phosphodiesterase 1 (TDP1): qHTS in cells in absence of CPT | DT40 Tdp1-/- hTDP1 cells, no CPT, ATP luminescence, 48 h | Potency, µM (highest dose often 46.2 µM), for the others: at the highest dose activity change, negative = growth inhibition, usual class: inhibitors | actives 15% (n = 420,000) | AID 686978, 2013; further: nearly all actives have a fitted effect of over 55% in size
#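 Chicken DT40 Tdp1-/- cells complemented with human TDP1, screened without camptothecin (DMSO vehicle only), 400 cells/well. Compounds pin-transferred, cells incubated at 37 °C for at least 48 hr. Growth read as ATP-dependent luminescence (CellTiter-Glo, 30 min at RT).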
# * = called active by the depositor; i = inactive; u = inconclusive; x = not tested or not shown; [ ] = dose if it differs, or a comment. The call rests on the fitted dose curve; in most records, active means well fitted curve in the direction sought with a large enough effect; inconclusive means small, poorly fitted or top-dose-only effect, or another doubt; inactive means no such curve, though single readings can be large; an effect the other way counts as inactive or inconclusive. Unless noted, on the % scale 0 is the no-effect control and ±100 the full control effect; potency means the concentration at half of the fitted maximal effect.
SMILES,HT1080NT lethal,TDP1 cell CPT,KB-3-1 cytotox,HT1080 IDH1KD tx,KB-V1 cytotox,DT40 TDP1 no CPT
COc1cccc(-c2nnc(SCC(=O)N3CCCCC3)o2)c1,x,u,i,x,i,u
O=C(Nc1ccc2c(c1)OCCO2)C1CCCN(S(=O)(=O)Cc2ccccc2)C1 (stereo not given),5%,u,i,7%,i,u
NC(=O)/C(=C/c1ccco1)C(N)=S,-3%,0%,i,12%,i,5%
COc1cc(OC)cc(C(=O)N[C@H](C(=O)OCc2cc(=O)oc3cc(C)ccc23)C(C)C)c1,1%,u,i,-1%,3.7µM*,u
C[C@@]12CCC=C[C@H]1[C@H](c1ccccc1Br)N(Cc1ccccc1)C2=O,-17%,u,i,-14%,i,16µM*
COc1cccc(C2CNC3(CCCC(C)C3)c3[nH]c4ccccc4c32)c1OC (stereo not given),u,u,i,u,u,23µM*
Cc1ccc(Cn2ccc(=O)c(OCc3c(Cl)cccc3Cl)c2C)cc1,u,18µM*,i,u,u,15µM*
Cc1ccc(SCC(=O)OCC(=O)NC(C)c2ccc(Br)cc2)cc1 (stereo not given),0%,-15%,i,4%,i,-6%
CNc1ccc(Br)cc(C(=O)/C=C/c2ccc(OC)cc2OC)c1=O,-7%,9.2µM*,i,-17%,u,15µM*
COc1ccc(-n2c(-c3ccco3)nc3c(cnn3-c3ccccc3C)c2=O)cc1,4%,u,i,4%,u,23µM*
CC(C)CC(=O)Nc1ccccc1N1CCN(c2ccc(F)cc2)CC1,-1%,18µM*,i,-8%,u,u
O=[N+]([O-])c1ccccc1SN(Cc1ccccc1)c1ccccn1,-3%,u,i,-3%,i,15µM*
Cc1ccc(-c2noc(CSc3nnc(C)n3-c3ccc(F)cc3)n2)cc1,x,-18%,i,x,i,-18%
Cc1cc(NC(=O)CSc2nc(-c3ccc(Cl)cc3)cs2)no1,u,-11%,i,u,i,-14%
CCCSC1=N/C(=C\C=C\c2ccco2)C(=O)S1,-3%,26µM*,i,6%,i,18µM*
CCCNC(=O)C1(C)CCCN(Cc2cccc3ccccc23)C1 (stereo not given),-16%,u,i,-20%,i,u
O=S(=O)(NCC(c1cccnc1)N1CCN(Cc2ccccc2)CC1)c1ccc(F)cc1 (stereo not given),-1%,u,i,-3%,i,-30%
CCSC(=O)N=Nc1ccc(O)cc1,u,15µM*,i,-7%,i,12µM*
CCN(CC)S(=O)(=O)c1ccc(NC2c3ccccc3C(=O)N2c2ccc(C)cn2)cc1 (stereo not given),8%,u,i,5%,i,u
COc1cc(C(=S)N2CCOCC2)ccc1OC(=O)/C=C/c1ccco1,-4%,-23%,i,7%,i,-13%
O=S(=O)(c1ccc(Oc2ccc(Cl)cc2)nc1)N1CCOCC1,-8%,1%,i,-2%,i,-23%
Cc1ccccc1NC(=O)c1sc2nc3c(cc2c1N)CN(Cc1ccccc1)CC3,x,u,i,x,i,18µM*
O=C(Nc1ccc(F)c(Cl)c1)C1CCN(c2ncccn2)CC1,x,-20%,i,x,i,2%
COc1cc2[nH]c(C(=O)NCc3ccccc3)cc2c(OC)c1OC,1%,-3%,u,-18%,i,u
O=C(Nc1ccc2ccccc2c1)c1ccccc1O,15µM*,13µM*,u,23µM*,u,10µM*
SMILES,HT1080NT lethal,TDP1 cell CPT,KB-3-1 cytotox,HT1080 IDH1KD tx,KB-V1 cytotox,DT40 TDP1 no CPT
COCCN(C(=O)COC(=O)c1cccs1)c1c(N)n(Cc2ccccc2)c(=O)[nH]c1=O,1%,-19%,i,9%,i,15%
Cc1csc(=O)n1CC(=O)OCC(=O)c1c(N)n(CC(C)C)c(=O)n(C)c1=O,-11%,u,i,-2%,i,23µM*
Cc1ccc(CNC(=O)C2CC(c3ccccc3F)=NO2)cc1 (stereo not given),u,u,i,u,i,16µM*
Cc1c(C(C)(C)O)[nH]c2ccc(C(F)(F)F)cc12,-2%,u,u,-6%,i,u
O=S(=O)(c1ccc(OCC2CO2)cc1)c1ccc(OCC2CO2)cc1 (stereo not given),u,1.8µM*,i,-12%,u,2.1µM*
O=S(=O)(Nc1cccnc1)c1ccc(Br)c2ccccc12,0%,-14%,i,-5%,i,-24%
COc1ccc2[nH]c(=O)c(CN(C)C(=O)c3ccncc3)cc2c1,11%,-6%,i,4%,i,-3%
O=C(CSc1nc(-c2ccc(Cl)cc2)cs1)Nc1cccc([N+](=O)[O-])c1,16µM*,u,u,u,u,16µM*
Cc1cccc(NC(=O)CCS(=O)(=O)c2cc3c(cc2Cl)NC(=O)CO3)c1,-4%,18µM*,i,12%,i,u
CCCC1=C(C(=O)OCC)C(c2c(C)nn(-c3ccccc3)c2Cl)C(C#N)=C(N)O1 (stereo not given),-2%,u,i,0%,i,21µM*
COC(=O)c1[nH]c2ccccc2c1NC(=O)CN1CCN(Cc2ccc3c(c2)OCO3)CC1,-7%,u,i,0%,u,u
Cc1cc[n+](CC(=O)c2ccc(NC(=O)c3ccccc3)cc2)cc1,-1%,u,u,0%,i,u
CSc1nc2ccc(NC(=O)c3ccc(Cl)s3)cc2s1,23%,-29%,i,19%,u,u
O=C(C1CC1)N1CCN(c2nc3c(F)cc(F)cc3s2)CC1,x,u,i,x,i,15µM*
